From PubChem
HT1080-NT tox: kills 2HG-producing HT-1080-NT fibrosarcoma cells; actives 1.6% (n = 360,000); AID 686970; Potency, µM (doses to about 46.1 µM), inactives show at the highest dose activity, negative = less viability, hits mostly cytotoxic; HT-1080-NT fibrosarcoma viability, CellTiter-Glo ATP luminescence, 48 h;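 also: NT is the 2HG producing partner of a matched IDH1 knockdown line; potency is read from the fitted curve at half-maximal effect; 0% = DMSO-treated cells and -100% = media-only wells without cells; nearly all actives have a fitted effect of over 55% in size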
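Fibrosarcoma NT cells, 750 per well in 5% FBS RPMI, were exposed to compound for 48 hours. Viability: CellTiter-Glo luminescence.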
IL1B secr inh: blocks inflammasome-driven IL-1 beta release; THP-1 LPS/ATP IL-1B secretion, AlphaLISA, 16 h; hits give low values; activity change, % at 57.5 µM; actives 4.7% (n = 360,000); AID 743279; in the data active = activity change below about -50%; inconclusive = mostly about -30% to -49%
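Secreted IL-1B measured by AlphaLISA bead assay after 16 h compound exposure of THP-1 cells; compounds (final up to 57.5 uM) added 1 h before LPS (250 ng/mL) and ATP (1.25 mM) stimulation; lower signal means less secretion.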
HT1080 IDH1KD tx: toxicity to HT-1080 IDH1 knockdown cells (counter line); actives 2% (n = 360,000); Potency, µM (series often up to 46.1 µM), inactives show top-dose activity, negative = toxicity, actives largely listed as cytotoxic; AID 686971; HT-1080 IDH1 knockdown viability, ATP luminescence, 48 h;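 also: potency is read from the fitted curve at half-maximal effect; 0% = DMSO wells and -100% = cell-free medium wells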
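IDH1KD HT-1080 cells, 750/well, RPMI + 5% FBS; compound pinned after 2 h settling; 48 h, 37 °C; CellTiter-Glo luminescence; % activity normalised to DMSO and no-cell wells; curves fitted, classed by r2 and efficacy.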
DT40 TDP1 no CPT: qHTS for Inhibitors of human tyrosyl-DNA phosphodiesterase 1 (TDP1): qHTS in cells in absence of CPT; DT40 Tdp1-/- hTDP1 cells, no CPT, ATP luminescence, 48 h; Potency, µM (top dose mostly 46.2 µM), without a hit: at the top dose activity change, negative = growth inhibition, hits mostly inhibitors; actives 15% (n = 420,000); AID 686978, 2013; also: potency is read from the fitted curve at half-maximal effect; nearly all actives have a fitted effect of over 55% in size
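No-CPT arm: Tdp1-/-;hTDP1 DT40 cells (400/well) plus compounds, incubated ≥48 hr at 37 °C. Readout CellTiter-Glo luminescence.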
uPA surface inh: cell surface uPA generation inhibition | cell surface uPA generation assay, qHTS | Potency, µM (highest dose often 38.3 µM), for the others: top-dose activity change, negative = inhibition, actives largely listed as inhibitors | actives 0.31% (n = 330,000); active = well fitted inhibition curve with a large enough effect; inconclusive = small, poorly fitted or top-dose-only effect; inactive = no such curve, though single readings can be large or run the other way; tested in mouse RAW 264.7 cells; also: potency is read from the fitted curve at half-maximal effect; nearly all actives have a fitted effect of over 55% in size
DT40 TDP1 CPT: growth inhibition of DT40 Tdp1-/-;hTDP1 cells with camptothecin (screen for TDP1 inhibitors). chicken DT40 Tdp1-/-;hTDP1 cells + 20 nM CPT, ATP luminescence, 48 h. Potency, µM (highest dose often 46.2 µM), for inactives: top-dose activity change, negative = growth inhibition, hits mostly inhibitors. actives 12% (n = 420,000). AID 686979; also: potency is read from the fitted curve at half-maximal effect; nearly all actives have a fitted effect of over 55% in size
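Cell growth measured by CellTiter-Glo luminescence after a minimum 48 h, 37 C compound exposure with 20 nM CPT in Tdp1-knockout DT40 cells stably expressing hTDP1, seeded 400/well; qHTS titration format.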
Starred values were filed as active, the others as inactive; ? = inconclusive; · = not tested or not shown; [ ] = dose if it differs, or a comment. Compounds with a hit are over-represented: about 19% of the library has one in this group of screens. Unless noted, calls follow the shape of the dose curve; as a rule, active = well fitted curve in the direction sought with a large enough effect; inconclusive = small, poorly fitted or top-dose-only effect, or another doubt; inactive = no such curve, though single readings can be large; an effect the other way counts as inactive or inconclusive. Unless noted, % is scaled to controls: 0 for no effect and ±100 for the full control effect.

SMILES	HT1080-NT tox	IL1B secr inh	HT1080 IDH1KD tx	DT40 TDP1 no CPT	uPA surface inh	DT40 TDP1 CPT
CCOc1ccc(N(C)S(=O)(=O)c2ccc(C)c(C(=O)N3CCN(Cc4ccc5c(c4)OCO5)CC3)c2)cc1	-5%	-89*	-14%	?	-4%	?
Cc1c(O)cc2n(c1=O)-c1ccccc1C2(C)C	0%	13	0%	-15%	-3%	-7%
CCOc1ccc(CCNC(=O)Cn2c(=O)c3cccn3c3cccnc32)cc1	-1%	-66*	7%	1%	-2%	?
COCc1c(C(=O)N/N=C\c2cccs2)nnn1-c1nonc1N	-4%	-68*	-7%	-18%	2%	9%
COc1cc(-c2coc3c(C(=O)NCc4ccc(N(C)C)cc4)cccc23)ccc1O	?	-53*	?	?	·	16µM*
CCOc1ccc(NC(=O)c2cc3ccccc3cc2O)cc1	6%	-18	2%	?	?	?
CCNC(=O)CSc1nnc(-c2cccc(S(=O)(=O)N3CCOCC3)c2)o1	0%	14	-3%	-18%	3%	0%
O=C(C1CCN(S(=O)(=O)Cc2ccccc2)CC1)N1CCN(c2cccc(C(F)(F)F)c2)CC1	·	·	·	?	·	-20%
CC(=O)c1cccc(NC(=O)N2CCCC2C(=O)NCc2ccc3c(c2)OCO3)c1 (stereo not given)	8%	4	5%	8%	0%	7%
NC1(C(=O)O)CSSC1	?	-77*	?	7.3µM*	-9%	-118%
Cc1ccc(C(C#N)c2ccc(C(=O)c3ccc(F)cc3)cc2)cc1 (stereo not given)	-22%	?	?	8.2µM*	1%	23µM*
CC1CCN(C(=O)CN2c3ccc(Br)cc3-c3ccccc3S2(=O)=O)CC1	·	·	·	21µM*	·	13µM*
c1ccc(-c2nnc(OCc3cccnc3)c3ccccc23)cc1	-24%	-28	-13%	?	-4%	-2%
O=C(COC(=O)c1ccc(OC(F)F)cc1)NCc1cccs1	7%	20	-10%	?	0%	-15%
CCOc1ccc(CNC(=O)c2cccc(NC(=O)N3CCSc4ncccc43)c2)cc1OC	·	·	·	16µM*	·	16µM*
NNc1ccc(S(=O)(=O)N2CCCCC2)cn1	-15%	9	-7%	-21%	1%	-22%
O=C(Nc1ccc2oc(-c3ccncc3)nc2c1)c1c(F)c(F)c(F)c(F)c1F	-1%	?	-18%	1.5µM*	-6%	0.73µM*
CCCN1CNc2c(c(=O)[nH]c(=S)n2CCc2cccc(Cl)c2)C1	3%	·	13%	?	·	?
Cc1cc(CNC(=O)COc2ccccc2F)c2ccccc2n1	-1%	59	1%	?	-11%	15µM*
CN(C)c1ccc(/C=C2\C=Cc3ccccc32)cc1	·	·	·	?	·	-26%
OCC1OC(n2cnc3c(NO)ncnc32)C(O)C1O (stereo not given)	·	·	·	5µM*	·	0.89µM*
O=C(NCCCN1CCN(c2ccccc2)CC1)c1nnc(Cc2c(F)cccc2Cl)o1	·	·	·	21µM*	·	23µM*
COC(=O)/C=C/c1ccc(OC(=O)c2ccncc2)cc1	3%	0	-1%	-9%	-10%	-8%
Cc1c(OC(C)C(=O)NCc2ccncc2)ccc2c3c(c(=O)oc12)CCCC3 (stereo not given)	-1%	?	-15%	?	2%	21µM*
O=[N+]([O-])c1cc(S(=O)(=O)C(F)(F)F)ccc1Sc1nc2ccccc2[nH]1	?	-103*	18µM*	7.3µM*	-9%	7.3µM*
SMILES	HT1080-NT tox	IL1B secr inh	HT1080 IDH1KD tx	DT40 TDP1 no CPT	uPA surface inh	DT40 TDP1 CPT
CC(=O)NC(c1cccc(F)c1)c1nc(-c2ccoc2)cs1 (stereo not given)	11%	9	?	-8%	·	?
COc1cc(NC(=O)C2CCN(S(=O)(=O)c3c(C)noc3/C=C/c3c(C)cc(C)cc3C)CC2)cc(OC)c1	·	·	·	-96%	·	13µM*
O=C(Nc1ccc2ccccc2c1)c1ccc(NS(=O)(=O)c2ccc(Br)s2)cc1	-12%	3	0%	-22%	2%	-6%
Cc1nnc(NC(=O)c2ccc(S(=O)(=O)N3CCc4ccccc4C3)cc2)o1	-20%	63	-19%	?	-17%	?
CCOC(=O)C1(Cc2ccc(OC)cc2)CCN(C(=O)C2=CCCC2)CC1	3%	40	-15%	18µM*	1%	?
COc1ccc(S(=O)(=O)NCC(=O)NCCc2ccc(OC)c(OC)c2)cc1	5%	-22	11%	-29%	7%	-8%
CS(=O)(=O)c1oc(-c2ccc(F)cc2)nc1S(=O)(=O)c1ccc(Cl)cc1	·	·	·	0.82µM*	·	0.58µM*
COc1ccc(S(=O)(=O)N2CCC(C(=O)NCc3cccnc3)CC2)cc1OC	23%	4	22%	-8%	2%	10%
CNc1nc(C23CC4CC(CC(C4)C2)C3)cs1	-1%	53	-20%	?	0%	?
CC1Cc2cc(S(=O)(=O)N3CCN(c4ccccc4)CC3)ccc2N1C(=O)C1CC1 (stereo not given)	-1%	-6	1%	?	3%	?
Cc1ccc(NC(=O)CCS(=O)(=O)c2cc(Br)cc3c2N(C(=O)C2CC2)CC3)cc1	·	·	·	0%	·	12%
CCCc1c(-c2cccc(Br)c2)ncn1Cc1ccccc1OC	?	-17	?	21µM*	·	?
COc1ccc(NC(=S)NNC(=O)COc2ccc(Cl)cc2Cl)cc1	1%	16	-7%	21µM*	1%	?
CCc1noc(C)c1C(=O)Nc1nnc(CC(C)C)s1	12%	30	7%	-22%	-3%	5%
O=P(O)(O)OC(Cn1cncn1)(Cn1cncn1)c1ccc(F)cc1F	·	·	·	5%	·	16%
O=C(NCc1ccccc1Cl)C1CCN(S(=O)(=O)Cc2ccccc2)CC1	·	·	·	-22%	·	-21%
Cc1ccc(C2(SCC(N)C(=O)O)c3ccccc3-c3ccccc32)cc1 (stereo not given)	16%	2	19%	-27%	10%	-13%
Cc1cccc(C)c1NC(=O)C1(C)CN(S(C)(=O)=O)CC(=O)N1CCc1c[nH]c2ccccc12 (stereo not given)	-15%	-25	-8%	1%	·	15%
